# Assay outcomes deposited in PubChem BioAssay by several laboratories.
# C8 TRAIL sens: caspase-8 TRAIL sensitization; inhibition (viability loss, TRAIL sensitization), % at 10 µM; 1% of 360,000 active; NB7+C8 cells + TRAIL, ATPlite viability luminescence; AID 624354;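 active means compounds causing at least 50% loss of cell viability in the single-dose screen, relative to plate controls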
# TWEAK Fn14 block: inhibitors of TWEAK-Fn14 interaction signaling | 2% of 360,000 active | TWEAK-stimulated Fn14 reporter cells, luciferase luminescence, 8 h | inhibition, % at 10 µM; in the data active means inhibition above about 50%
# TROY NFkB inh: inhibitors of TROY-dependent NF-kB signaling; inhibition, % at 10 µM; 0.98% of 360,000 active; Q293 LMP1-TROYcd NF-kB luciferase reporter, 4 h;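 active means compounds whose plate-normalised and pattern-corrected inhibition of the luciferase reporter signal at the single screening dose is 50% or more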
# HSP90 inh: blocks HSP90-mediated luciferase refolding in reticulocyte lysate | Rabbit reticulocyte lysate, luciferase refolding luminescence, 3 h | inhibition, % at 5.6 µM | 0.91% of 290,000 active;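 active means inhibition above the screen-wide mean plus 3 SD, computed separately per campaign, cut at about 16% in these data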;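 further: 0% = DMSO wells and 100% = 60 µM geldanamycin wells; inhibitors lower the luminescence because luciferase stays unfolded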
# HIF-2a block: HIF-2a inhibition. AID 624352. 786-0 RCC cells HIF-2a reporter, luciferase luminescence, overnight. inhibition, % at 18.8 µM. 0.72% of 360,000 active;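 active means inhibition of the luminescence signal of 40% or more relative to plate controls, in a single-dose primary screen at 18.75 µM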
# aSyn UTR inh: MLPCN primary screen, SNCA 5' untranslated region; alpha-synuclein 5'UTR reporter, inhibitor activity; inhibition, % (tested at 7.5 µM); 0.82% of 300,000 active; AID 1813; in the data active means inhibition above about 60%; inconclusive means no clear call, values can overlap the other calls;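 further: H4 neuroglioblastoma cells stably carrying SNCA 5'UTR luciferase fusion; 0% = DMSO wells and 100% = positive control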
# An asterisk follows results filed as active; ? = inconclusive; nt = no result given; ! = a repeat was not active. Compounds with a hit are over-represented: about 3.9% of the library has one in this group of screens.
SMILES,C8 TRAIL sens,TWEAK Fn14 block,TROY NFkB inh,HSP90 inh,HIF-2a block,aSyn UTR inh
COc1ccc(NS(=O)(=O)c2cc(C(=O)NNC(=O)c3ccncc3)ccc2OC)c(OC)c1,-3,-2,7,nt,17,nt
NC(=O)c1ccccc1N/C=C/C(=O)c1ccc(F)cc1,71*,34,20,0,-111,-65
Cc1c(C(=O)NCc2ccccc2C(F)(F)F)sc(=O)n1Cc1ccccc1C#N,-4,2,8,nt,4,nt
Cc1ccc(NC(=O)c2cc3ccccc3o2)nc1,59*,39,-9,nt,-120,-95
COc1ccc(OC)c(NC(=O)c2cccc(N3C(=O)C4C5CCC(C5)C4C3=O)c2)c1 (stereo not drawn),-7,12,8,-1,4,-8
Cc1ccccc1CC(=O)NC1CCCCCC1,2,87*,-21,-3,-3,-22
COc1ccc(C(=O)NCCN2CCC(n3c(=O)[nH]c4ccccc43)CC2)cc1F,25,7,5,nt,4,nt
CCNC(=S)NNC(=O)c1cc(-c2ccc(OC)cc2)nc2ccccc12,89*,-7,-15,4,-133,7
C/C(=N\Nc1ccc(Cl)c(C(=O)O)c1)c1cc2ccccc2o1,8,-31,-39,5,-15,4
CC(C)(C)C(C(=O)NCc1ccccc1)N1CCN(CCN2CCOCC2)CC1 (stereo not drawn),8,nt,nt,nt,-3,nt
CCCC(=O)Nc1c(-c2ccccc2)[nH][nH]c1=O,-7,-4,15,nt,-5,nt
CCOC(=O)c1cn(-c2ccc(F)c(F)c2F)c2c(F)c(F)c(F)cc2c1=O,64*,-7,-2,-9,13,-21
CCC(C)n1ncn(-c2ccc(N3CCN(c4ccc(O)cc4)CC3)cc2)c1=O (stereo not drawn),5,-3,18,-2,2,73*
Cc1cn(-c2cc(C(=O)Nc3ccc(C)c(NC(=O)C(=O)c4c[nH]c5ccccc45)c3)cc(C(F)(F)F)c2)cn1,26,52*!,13,nt,24,66*
COc1ccc([C@H]2C[C@@H](n3cc(-c4ccc(F)cc4)nn3)[C@H](O)CN2C(=O)C2CCCCC2)cc1,-8,-13,2,nt,-1,nt
O=C(O)CN1C(=O)/C(=C\c2ccccc2OCc2ccc(Cl)cc2)SC1=S,2,-24,-33,-1,-13,7
CNc1nc(Cl)nc2ncn(C)c12,-10,4,-3,nt,20,nt
CCC(=O)N1CCN(c2ccc(NC(=O)c3cc4ccccc4o3)cc2Cl)CC1,61*,93*,66*,1,-91,-30
CCCCNC(=O)C1(C)CCN1C(=O)c1ccc2sccc2c1 (stereo not drawn),0,-1,-3,nt,12,nt
CCOc1cccc(NC(=O)/C(C#N)=C\c2cn(CC(=O)O)c3ccccc23)c1,-4,7,2,3,24,8
O=C(NCc1ccccc1)C(C1CC1)n1c(Cc2cc(F)cc(F)c2)nc2ccccc21 (stereo not drawn),-5,nt,nt,nt,12,nt
O=C(COC(=O)CN1CCSC1=O)Nc1ccc(F)cc1Cl,9,-7,15,nt,-2,nt
Cc1ccc(NC(=O)c2sc3ccccc3c2Cl)nc1,70*,75*,52*,-6,-122,-11
O=C1C=C(OCCCl)CC(c2cccc(Cl)c2)O1 (stereo not drawn),8,nt,nt,nt,-12,nt
O=C(Nc1ccc(NC(=O)c2cccs2)cc1)c1ccc2c(c1)OCO2,1,-15,-5,3,-3,10
SMILES,C8 TRAIL sens,TWEAK Fn14 block,TROY NFkB inh,HSP90 inh,HIF-2a block,aSyn UTR inh
COc1ccc(N(C(=O)c2cccnc2)S(=O)(=O)c2ccc3c4c(cccc24)C(=O)N3C)cc1,0,64*,47,0,25,-12
Cc1ccc(/C(N)=N/OC(=O)c2ccco2)cc1,39,36,-23,8,-234,-40
CCN(CC)C(=O)C1=C(C)N(Cc2ccccc2)C(=O)C(CC(=O)NCCc2ccccn2)C1 (stereo not drawn),2,-6,8,nt,-1,nt
FC(F)(F)C1=Nc2cccc3cccc(c23)N1,51*,12,-7,nt,-5,nt
CCOC(=O)N1CCN(C(=O)c2ccc(CS(=O)c3cccc(C)c3)o2)CC1 (stereo not drawn),-1,6,-4,nt,7,nt
COc1cc(CCNC2=CC(=O)c3ncccc3C2=O)ccc1O,58*,10,1,nt,39,nt
O=C(CCN1C(=O)/C(=C\c2ccccc2)SC1=S)N1CCCCC1,3,26,-28,1,45*,-27
C(=N\Nc1nc2ccccc2[nH]1)/c1c[nH]c2ccccc12,-16,51*,-25,-4,-237,-224
CCC(=O)NC(c1ccco1)c1cc(Cl)c2cccnc2c1OC (stereo not drawn),10,0,9,nt,10,nt
Nc1[nH]nc2nc3ccccc3cc12,2,0,1,-1,8,-4
O=C(O)CN1C(=O)/C(=C\c2cc(Br)ccc2OCc2ccc(Cl)cc2Cl)SC1=S,1,3,87*,-4,2,0
Cc1cc(Br)cn2c(Cc3ccsc3)c(-c3ccco3)nc12,-10,51*,-5,nt,15,nt
Cc1sc2nc(C)n(/N=C/c3ccc(O)cc3)c(=O)c2c1C,50*,-2,-2,2,21,5
COc1cc2c(cc1NC(=O)CN1C(=O)NC3(CCc4ccccc43)C1=O)oc1ccccc12 (stereo not drawn),31,62*,5,2,-41,0
Cc1ccc(-c2cc(-c3ccccc3)no2)cc1,55*,60*,-26,nt,-121,-22
CC(C)C[C@@H](CO)N(Cc1ccccc1)S(=O)(=O)N(Cc1ccccc1)[C@@H](CO)CC(C)C,20,16,53*,nt,13,nt
O=C(COc1ccccc1)Nc1ccc(S(=O)(=O)Nc2ncccn2)cc1,-4,13,17,2,18,-8
